Source: PubChem
ID4 binder – ID4 (human) binding; small molecule microarray, Flag-ID4 binding, fluorescence F/B; calls only; actives 1.2% (n = 31,000); call rule not given here;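 note: a binder raises fluorescence above local background on the spot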
STK33 kin inh – blocks human STK33 kinase activity. actives 0.44% (n = 27,000). Q9BYT3. AID 2322. ADP-Glo luminescence, MBP substrate. inhibition, % at 12.5 µM; in the data active = inhibition above about 20%
Target sequence (Q9BYT3 whole entry, looked up): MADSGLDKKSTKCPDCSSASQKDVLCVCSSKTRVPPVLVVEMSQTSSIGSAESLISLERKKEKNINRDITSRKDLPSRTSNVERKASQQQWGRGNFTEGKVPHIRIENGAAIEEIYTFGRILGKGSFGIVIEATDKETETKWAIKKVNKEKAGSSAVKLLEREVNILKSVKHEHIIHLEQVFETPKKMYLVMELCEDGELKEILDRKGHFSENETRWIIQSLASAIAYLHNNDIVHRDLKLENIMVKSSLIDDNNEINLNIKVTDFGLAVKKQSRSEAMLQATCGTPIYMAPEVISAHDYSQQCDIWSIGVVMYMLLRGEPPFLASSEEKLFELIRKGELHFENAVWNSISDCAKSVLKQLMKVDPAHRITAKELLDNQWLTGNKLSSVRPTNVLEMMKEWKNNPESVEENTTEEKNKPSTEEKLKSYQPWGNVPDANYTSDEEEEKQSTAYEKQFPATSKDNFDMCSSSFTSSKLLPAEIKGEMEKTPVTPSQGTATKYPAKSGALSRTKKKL
p53 PUMA act – restores mutant p53 pathway signaling in SW480 cells | actives 1.5% (n = 28,000) | activation, % at 9.98 µM | AID 624151 | SW480 PUMA-promoter luciferase, p53 mutant reactivation; in the data active = activation above about 52%
Starred values were filed as active, the others as inactive; i = inactive; . = no result given; + = active, no number. Shown are actives, neighbours in structure and some others; about 2.1% of the full set was active somewhere.

SMILES | ID4 binder | STK33 kin inh | p53 PUMA act
CCC(=O)N(C)C[C@H]1Oc2ncc(C#Cc3ccncc3)cc2C(=O)N([C@H](C)CO)C[C@H]1C | i | . | 4
COc1ccc(Cl)cc1NC(=O)CSc1nnc(-c2cc3cc(Br)ccc3o2)n1C | i | 3 | 52*
C[C@@H]1CN([C@@H](C)CO)C(=O)c2cc(C#Cc3ccncc3)cnc2O[C@H]1CN(C)C(=O)CN(C)C | + | . | 32
Cc1ccc(N(CC(O)Cn2c3ccccc3c3ccccc32)S(C)(=O)=O)c(C)c1 (stereo unspecified) | i | 2 | 1
CCc1ccc2c(c1)C(O)(CC(=O)c1ccco1)C(=O)N2 (stereo unspecified) | i | 1 | -11
C[C@H]1CN([C@@H](C)CO)C(=O)c2cc(C#CC3CCCCC3)cnc2O[C@H]1CN(C)C | i | . | .
CC(=O)Nc1ccc(C(=O)CSc2nc3ccccc3o2)cc1 | i | 7 | 56*
Cc1cccc(C#Cc2ccccc2)n1 | i | . | 85*
Cc1ccc(NC(=O)COc2ccc(Cl)cc2)c([N+](=O)[O-])c1 | i | 1 | 95*
CCNC(=O)C[C@@H]1CC[C@H](NC(=O)C2CC2)[C@@H](CO)O1 | i | . | .
Cc1ccc(C(=O)CSc2nc(C)nc3sc(C)c(C)c23)cc1 | i | 0 | 24
C[C@H](CO)N1C[C@H](C)[C@H](CN(C)S(C)(=O)=O)Oc2c(NC(=O)Nc3ccc4c(c3)OCO4)cccc2C1=O | . | . | 7
CCCc1ccc(-c2cc(C(=O)NCc3cnn(C)c3)c3ccccc3n2)cc1 | i | -1 | 106*
C[C@@H]1CN([C@H](C)CO)C(=O)c2cc(C3=CCCC3)cnc2O[C@H]1CN(C)Cc1ccccc1F | i | . | 8
CCc1cccc(NC(=O)O[C@H]2[C@H](OC(=O)Nc3ccccc3)[C@@H](OC(=O)Nc3ccccc3)[C@@H](OC)O[C@@H]2CO)c1 | . | 13 | .
C[C@@H]1CN([C@H](C)CO)C(=O)c2cc(NC(=O)Cc3cn(C)c4ccccc34)ccc2O[C@H]1CN(C)C(=O)Nc1ccccc1 | i | . | -12
CC(C)c1ccc(NC(=O)CN(C)S(=O)(=O)c2ccccc2)cc1 | i | -4 | 26
O=C(NC1CC1)[C@@H]1c2ccccc2C(=O)N(CC23CC4CC(CC(C4)C2)C3)[C@H]1c1ccc(CO)cc1 | . | -3 | .
Cc1nnc(SCc2cc(=O)[nH]c(Nc3nc(C)c4ccccc4n3)n2)s1 | i | 0 | 20
O=C(CSc1ncnc2sc(-c3ccccc3)cc12)NC1CCCCC1 | i | 6 | -31
CNC[C@H]1Oc2ccc(NC(=O)Nc3ccc4c(c3)OCO4)cc2CC(=O)N([C@@H](C)CO)C[C@@H]1C | + | -3 | 3
Cc1ccc(C(=O)CSc2nc3sc(C)c(C)c3c(=O)[nH]2)cc1 | i | 2 | -1
C[C@H](CO)N1C[C@H](C)[C@@H](CN(C)C)Oc2ncc(-c3ccncc3)cc2C1=O | i | . | -1
Cc1[nH]c2ccccc2c1C(=O)CCC(=O)O | + | -1 | -4
CNC[C@@H]1Oc2ncc(C3=CCCC3)cc2C(=O)N([C@@H](C)CO)C[C@@H]1C | i | . | 17
SMILES | ID4 binder | STK33 kin inh | p53 PUMA act
C[C@@H]1CCCCO[C@@H](CN(C)S(=O)(=O)c2ccccc2)[C@@H](C)CN([C@H](C)CO)C(=O)c2cc(NS(=O)(=O)c3cn(C)cn3)ccc2O1 | . | 1 | -3
COc1ccccc1OCC(=O)Nc1cccc(-c2nnc(-c3ccco3)o2)c1 | i | 16 | 62*
CN1c2ccccc2Oc2nnc(N3CCN(c4ccccc4)CC3)cc21 | i | . | 95*
Cc1ccc(C2=NNC(=O)C(c3cn(CCC#N)c4ccccc34)C2)cc1 (stereo unspecified) | i | 6 | -16
C[C@@H]1CN([C@H](C)CO)S(=O)(=O)c2ccc(C3=CCCC3)cc2O[C@H]1CN(C)C(=O)c1cccnc1 | . | . | 6
O=C1c2ccccc2-[n+]2ccc3c([nH]c4ccccc43)c21 | . | 5 | 0
O=c1cc(-c2ccc(O)c(O)c2)oc2cc(O)cc(O)c12 | . | 78* | .
COC(=O)c1cc(OC)c(OC)cc1NC(=O)COc1ccc(C(C)(C)C)cc1Br | i | 0 | -9
NS(=O)(=O)c1ccc(N(S(=O)(=O)c2ccccc2)S(=O)(=O)c2ccccc2)cc1 | i | . | -15
Cn1c(SCC(=O)Nc2ccccc2C(F)(F)F)nnc1-c1ccc(F)cc1 | i | -10 | 9
C[C@@H]1CCCCO[C@@H](CN(C)S(=O)(=O)c2cn(C)cn2)[C@@H](C)CN([C@@H](C)CO)C(=O)c2cc(NC(=O)c3ccccc3)ccc2O1 | i | . | 5
O=C(CCSc1nc(-c2ccccc2)cs1)Nc1ccccc1 | i | 0 | 2
Cc1cccc(CN(C)C[C@H]2OCc3cnnn3CCCC(=O)N([C@@H](C)CO)C[C@H]2C)c1 | i | 10 | .
Cc1ccc(C)c(OCC(=O)Nc2cc(C(=O)O)cc(C(=O)O)c2)c1 | i | -3 | -18
COc1ccc(C2COc3cc(O)ccc3C2)c(O)c1 (stereo unspecified) | i | 11 | 29
CCN(CC)CCCCC1CCN(CC(=O)N2c3ccccc3C(=O)Nc3cccnc32)CC1 | + | . | 3
CCOc1ccc(NC(=O)CSc2nc3ccccc3o2)cc1 | i | 0 | 44
Cc1noc(C)c1NC(=O)N(C)C[C@@H]1OCCCC[C@@H](C)Oc2ccc(NS(=O)(=O)c3cn(C)cn3)cc2C(=O)N([C@H](C)CO)C[C@H]1C | + | . | 6
COc1ccccc1OCC(=O)Nc1cccc(-c2nnc(-c3ccccc3)o2)c1 | i | 15 | 95*
NCCCCCNC(=O)[C@H]1C[C@H]2C(=O)NCC(=O)N2[C@H]1c1cccc(OCCO)c1 | i | . | .
C[C@@H]1CN([C@H](C)CO)C(=O)Cc2cc(NS(=O)(=O)c3cccs3)ccc2O[C@H]1CN(C)Cc1ccc(Cl)c(Cl)c1 | . | 1 | .
Cc1ccc(N2CC(C(=O)Nc3ccc(S(=O)(=O)NCC4CCCO4)cc3)CC2=O)cc1 (stereo unspecified) | + | 0 | 1
Cc1nn(C(C)C(=O)Nc2ccccc2C(F)(F)F)c(C)c1[N+](=O)[O-] (stereo unspecified) | i | -3 | -2
O=C(O)C(Cc1ccccc1)N1C(=O)c2ccccc2C1=O (stereo unspecified) | i | 2 | 65*
O=C(CC1c2ccccc2Oc2ccccc21)Nc1ccccc1C(=O)N1CCCCC1 | i | -5 | -9
O=C1O[C@H](c2ccccc2)[C@H](c2ccccc2)N2[C@H]1[C@@H](C(=O)NC[C@H](O)c1ccccc1)[C@]1(C(=O)Nc3ccc(C#CC4(O)CCCCCC4)cc31)[C@H]2c1ccc(OCCO)cc1 | i | 9 | .
CC(=O)Nc1ccc(OCC(O)CNC2CCCC2)cc1 (stereo unspecified) | i | -11 | -4
COc1ccc(NC(=O)Nc2ccc3c(c2)C(=O)N([C@H](C)CO)C[C@@H](C)[C@@H](CN(C)Cc2ccc(C(F)(F)F)cc2)O3)cc1 | . | 1 | .
